Measured values from ChEMBL document CHEMBL1961873, “Compounds: GSK PKIS; Assays: Nanosyn kinase panel” (2012).

Experiments:
[1] = target: Protein kinase C gamma type (Homo sapiens) (UniProt P05129); settings: at 1 µM;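 note: each value is an averaged percent inhibition of the enzyme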
[2] = target: T1, Protein kinase C iota type (Homo sapiens) (UniProt P41743); settings: at 0.1 µM
T1 sequence (whole entry): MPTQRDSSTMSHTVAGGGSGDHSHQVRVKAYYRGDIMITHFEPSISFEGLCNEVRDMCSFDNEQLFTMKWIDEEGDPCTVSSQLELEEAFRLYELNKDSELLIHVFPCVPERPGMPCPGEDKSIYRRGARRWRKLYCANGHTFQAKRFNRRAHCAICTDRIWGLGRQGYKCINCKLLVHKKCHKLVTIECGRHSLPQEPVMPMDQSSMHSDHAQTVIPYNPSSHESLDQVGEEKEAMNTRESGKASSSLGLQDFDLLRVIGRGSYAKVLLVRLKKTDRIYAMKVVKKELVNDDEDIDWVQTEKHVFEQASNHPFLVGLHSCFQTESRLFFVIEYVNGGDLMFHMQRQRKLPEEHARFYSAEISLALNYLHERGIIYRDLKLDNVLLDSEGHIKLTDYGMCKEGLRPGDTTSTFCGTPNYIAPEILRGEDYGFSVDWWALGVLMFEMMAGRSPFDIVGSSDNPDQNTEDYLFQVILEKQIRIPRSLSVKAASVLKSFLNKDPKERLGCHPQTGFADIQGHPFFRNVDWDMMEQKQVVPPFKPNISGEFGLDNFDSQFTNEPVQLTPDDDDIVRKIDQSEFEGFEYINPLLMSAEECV

[3] = target: T1, Protein kinase C iota type (Homo sapiens); settings: at 1 µM
[4] = target: Protein kinase C theta type (Homo sapiens) (UniProt Q04759); settings: at 0.1 µM
Sequence of Protein kinase C theta type (Homo sapiens) (Q04759 whole entry, looked up): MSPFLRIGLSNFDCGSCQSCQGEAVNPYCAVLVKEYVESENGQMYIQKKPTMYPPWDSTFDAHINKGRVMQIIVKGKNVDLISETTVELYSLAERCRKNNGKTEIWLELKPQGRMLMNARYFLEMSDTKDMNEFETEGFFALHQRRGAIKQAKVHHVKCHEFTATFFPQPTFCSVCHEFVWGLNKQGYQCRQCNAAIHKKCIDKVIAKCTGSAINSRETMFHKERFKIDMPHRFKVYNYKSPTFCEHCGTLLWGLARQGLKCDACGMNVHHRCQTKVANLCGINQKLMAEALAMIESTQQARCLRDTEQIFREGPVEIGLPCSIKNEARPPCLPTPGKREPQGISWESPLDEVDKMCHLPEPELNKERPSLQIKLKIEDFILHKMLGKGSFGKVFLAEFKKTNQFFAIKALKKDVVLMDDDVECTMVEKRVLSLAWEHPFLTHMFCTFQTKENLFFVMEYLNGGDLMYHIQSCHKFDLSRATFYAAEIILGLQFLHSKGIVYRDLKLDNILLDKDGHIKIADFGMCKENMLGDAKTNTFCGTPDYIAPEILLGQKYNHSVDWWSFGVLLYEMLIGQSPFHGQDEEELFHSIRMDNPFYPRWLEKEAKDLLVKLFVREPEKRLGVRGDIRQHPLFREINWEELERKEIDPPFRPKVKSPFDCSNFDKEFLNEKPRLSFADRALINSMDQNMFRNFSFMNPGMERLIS

[5] = target: Protein kinase C theta type (Homo sapiens) (UniProt Q04759); settings: at 1 µM
[6] = target: Protein kinase C beta type (Homo sapiens) (UniProt P05771); settings: at 0.1 µM
Sequence of Protein kinase C beta type (Homo sapiens) (P05771 2-671 limits assumed): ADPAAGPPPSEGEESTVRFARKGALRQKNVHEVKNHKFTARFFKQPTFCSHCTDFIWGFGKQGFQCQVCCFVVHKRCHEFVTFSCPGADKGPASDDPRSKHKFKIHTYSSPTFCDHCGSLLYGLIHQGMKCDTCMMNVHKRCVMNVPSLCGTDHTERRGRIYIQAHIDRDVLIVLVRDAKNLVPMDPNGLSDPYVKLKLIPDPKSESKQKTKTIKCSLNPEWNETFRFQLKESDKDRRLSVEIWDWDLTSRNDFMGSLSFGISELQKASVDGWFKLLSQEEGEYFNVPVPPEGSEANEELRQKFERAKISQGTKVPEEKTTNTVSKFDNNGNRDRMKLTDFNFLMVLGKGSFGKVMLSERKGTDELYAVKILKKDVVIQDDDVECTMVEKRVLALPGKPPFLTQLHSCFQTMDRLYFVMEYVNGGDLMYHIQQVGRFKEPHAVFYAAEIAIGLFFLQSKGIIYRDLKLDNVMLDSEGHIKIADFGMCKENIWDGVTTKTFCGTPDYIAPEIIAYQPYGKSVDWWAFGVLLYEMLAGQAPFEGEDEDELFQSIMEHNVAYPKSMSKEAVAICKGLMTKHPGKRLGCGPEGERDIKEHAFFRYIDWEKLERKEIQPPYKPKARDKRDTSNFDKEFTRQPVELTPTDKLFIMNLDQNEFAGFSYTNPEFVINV

[7] = target: Protein kinase C beta type (Homo sapiens) (UniProt P05771); settings: at 1 µM
[8] = target: T2, Serine/threonine-protein kinase D1 (Homo sapiens) (UniProt Q15139); settings: at 0.1 µM
T2 sequence (whole entry): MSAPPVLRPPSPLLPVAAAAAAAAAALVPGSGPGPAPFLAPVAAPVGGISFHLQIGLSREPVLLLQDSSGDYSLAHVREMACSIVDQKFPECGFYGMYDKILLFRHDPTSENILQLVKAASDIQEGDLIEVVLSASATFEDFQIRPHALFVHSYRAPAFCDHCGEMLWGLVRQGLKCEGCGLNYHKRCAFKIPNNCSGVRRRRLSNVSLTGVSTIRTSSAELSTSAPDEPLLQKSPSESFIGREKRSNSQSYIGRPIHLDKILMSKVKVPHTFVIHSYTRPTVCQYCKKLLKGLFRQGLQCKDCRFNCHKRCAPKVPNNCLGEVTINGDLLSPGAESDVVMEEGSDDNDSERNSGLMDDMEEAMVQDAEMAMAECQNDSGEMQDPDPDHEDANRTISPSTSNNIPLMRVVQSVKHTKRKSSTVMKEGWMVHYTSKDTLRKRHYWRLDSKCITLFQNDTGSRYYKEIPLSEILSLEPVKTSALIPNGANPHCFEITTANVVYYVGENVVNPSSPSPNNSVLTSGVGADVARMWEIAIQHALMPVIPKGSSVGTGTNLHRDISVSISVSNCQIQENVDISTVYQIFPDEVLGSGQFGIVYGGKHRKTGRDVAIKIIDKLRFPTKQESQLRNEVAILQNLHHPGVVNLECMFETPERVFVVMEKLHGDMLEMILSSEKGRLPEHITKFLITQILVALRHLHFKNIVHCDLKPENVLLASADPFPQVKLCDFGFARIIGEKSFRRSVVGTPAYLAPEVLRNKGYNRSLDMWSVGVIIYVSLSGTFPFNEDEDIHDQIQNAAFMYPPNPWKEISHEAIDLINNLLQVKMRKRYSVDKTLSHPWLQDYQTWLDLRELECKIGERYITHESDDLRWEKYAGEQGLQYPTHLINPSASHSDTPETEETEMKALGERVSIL

[9] = target: T2, Serine/threonine-protein kinase D1 (Homo sapiens); settings: at 1 µM
[10] = target: T3, Serine/threonine-protein kinase D2 (Homo sapiens) (UniProt Q9BZL6); settings: at 0.1 µM;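 note: reported percent inhibition values are means, part of the GSK PKIS kinase panel screen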
T3 sequence (whole entry): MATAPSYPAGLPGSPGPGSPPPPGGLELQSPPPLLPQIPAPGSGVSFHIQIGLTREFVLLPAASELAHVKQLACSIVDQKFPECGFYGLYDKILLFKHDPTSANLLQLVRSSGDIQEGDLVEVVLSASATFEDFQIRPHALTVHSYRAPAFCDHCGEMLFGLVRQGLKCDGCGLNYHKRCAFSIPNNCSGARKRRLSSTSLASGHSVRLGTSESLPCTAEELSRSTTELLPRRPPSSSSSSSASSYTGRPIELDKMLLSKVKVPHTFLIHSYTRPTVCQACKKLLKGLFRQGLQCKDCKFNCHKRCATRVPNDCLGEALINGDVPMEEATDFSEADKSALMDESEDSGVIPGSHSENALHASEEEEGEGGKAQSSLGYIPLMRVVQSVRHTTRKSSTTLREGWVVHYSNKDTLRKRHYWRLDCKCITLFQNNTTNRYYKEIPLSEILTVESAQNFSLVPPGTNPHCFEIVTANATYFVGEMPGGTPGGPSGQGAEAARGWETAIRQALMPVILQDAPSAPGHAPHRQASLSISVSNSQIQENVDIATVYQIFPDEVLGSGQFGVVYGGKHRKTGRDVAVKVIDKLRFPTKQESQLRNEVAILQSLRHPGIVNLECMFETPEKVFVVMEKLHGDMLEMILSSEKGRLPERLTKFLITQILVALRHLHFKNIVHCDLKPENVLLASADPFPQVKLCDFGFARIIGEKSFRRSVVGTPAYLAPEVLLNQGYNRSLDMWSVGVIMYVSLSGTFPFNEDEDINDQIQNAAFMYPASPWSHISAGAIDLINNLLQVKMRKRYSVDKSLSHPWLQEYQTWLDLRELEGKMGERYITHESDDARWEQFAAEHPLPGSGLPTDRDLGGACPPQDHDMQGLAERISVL

| SMILES | inhibition [1] | inhibition [2] | inhibition [3] | inhibition [4] | inhibition [5] | inhibition [6] | inhibition [7] | inhibition [8] | inhibition [9] | inhibition [10] |
| --- | --- | --- | --- | --- | --- | --- | --- | --- | --- | --- |
| CN1CCN(CCCNc2nc3ccc(Oc4ccc(NC(=O)Nc5cc(C(F)(F)F)ccc5F)cc4)cc3[nH]2)CC1 | 2.83% | 1.14% | 1.05% | -0.2% | -0.32% | 2.09% | 2.68% | -0.88% | -1.77% | -2.52% |
| COc1cc(Nc2ncc(-c3ccccc3)o2)cc(OC)c1OC | 1.46% | 0.32% | 0.77% | -0.7% | -0.9% | 0.3% | 2.2% | -0.66% | -1.47% | -0.6% |
| COc1ccc2ncn(-c3cc(O[C@H](C)c4ccccc4Cl)c(C(N)=O)s3)c2c1 | 2.27% | 4.03% | 3.88% | 2.43% | 2.69% | 1.24% | 2.97% | -0.01% | -0.79% | -0.02% |
| COc1cc(Nc2ncc3c(C)nc(-c4cccc(C(F)(F)F)c4)n3n2)cc(OC)c1OC | 7.63% | 0.74% | 0.54% | 1.87% | 5.29% | 1.35% | 2.31% | 1.48% | 2.12% | 1.81% |
| NC(=O)Cc1ccccc1Oc1nccc(-c2c(-c3ccc(F)cc3)ncn2C2CCNCC2)n1 | 0.76% | 0% | 0.16% | 0.43% | -0.38% | 1.22% | 3.91% | 4.86% | 8.87% | 4.63% |
| COc1cc(N2CCN(C(C)C)CC2)ccc1Nc1nc(Nc2ccc(F)cc2C(=O)NC[C@@H](O)CO)c2cc[nH]c2n1 | 7.34% | 2.87% | 0.36% | 3.85% | 6.2% | 1.04% | 2.5% | 1.65% | 13.4% | 3.16% |
| c1ccc(Oc2ccc(Nc3ncc(-c4ccccc4)o3)cc2)cc1 | 3.46% | 1.87% | 0.57% | 1.08% | 0.33% | 0.45% | 1.67% | 2.12% | 4.49% | 1.43% |
| CCN(CC)Cc1ccc(Nc2nccc(-c3cnn4ncccc34)n2)cc1 | 7.9% | 1.27% | 2.03% | 2.37% | 4.84% | 1% | 6.38% | 36.3% | 65.6% | 28.1% |
| C[C@@H](Oc1cc(-n2cnc3ccc(OCC4CCN(C)CC4)cc32)sc1C(N)=O)c1ccccc1Cl | 6.3% | 1.84% | 2.7% | 4.47% | 15.3% | 3.47% | 11.6% | 6.16% | 12% | 7.73% |
| Fc1ccc(-c2ncn(C3CCNCC3)c2-c2ccnc(Oc3ccc4c(c3)OCO4)n2)cc1 | 6.16% | 4.45% | 4.29% | 3.38% | 3.39% | 1.38% | 5.69% | 4.85% | 12.4% | 5.35% |
| Cc1ccc(C(=O)NC(C)C)cc1-c1ccc(C(=O)NCC2CC2)cc1 | -2.88% | -0.44% | -0.8% | -1.25% | -1.29% | -0.65% | -0.9% | -3.39% | -3.57% | -1.97% |
| NS(=O)(=O)c1ccc(N/N=C2\C(=O)Nc3ccc(C(=O)NCCCn4ccnc4)cc32)cc1 | 7.85% | 2% | 1.81% | 2.3% | 6.44% | 2.11% | 4.2% | 5.9% | 22.9% | 7.13% |
| NS(=O)(=O)c1ccc(N/N=C2\C(=O)Nc3ccc(-c4cnco4)cc32)cc1 | 4.1% | 1% | 0.97% | 1.05% | 2.96% | 0.38% | 1.12% | -1.79% | 12.6% | -0.15% |
| Fc1ccc(-c2ncn(C3CCNCC3)c2-c2ccnc(Oc3ccc(F)c(F)c3)n2)cc1 | 4.25% | 1.82% | 1.79% | 2.61% | 2.43% | 0.97% | 3.85% | 2% | 7.05% | 1.25% |
| CS(=O)(=O)CCNCc1ccc(-c2ccc3ncnc(Nc4ccc(OCc5ccccc5)c(Br)c4)c3c2)o1 | -0.13% | 2.91% | 2.72% | 2.31% | 2.41% | 0.97% | 1.27% | 0.19% | -0.25% | 0.64% |
| Fc1ccc(-c2nc3n(c2-c2ccncc2)CCS3)cc1 | 0.85% | 2.39% | 2.4% | 1.87% | 1.91% | 1.53% | 4.27% | 0.84% | 4.16% | 2.09% |
| O=C1Nc2ccc(I)cc2C1=Cc1cc(Br)c(O)c(Br)c1 | 2.63% | 0.72% | 1.75% | 1.74% | 2.5% | 0.99% | 1.87% | 3.52% | 4.76% | 2.97% |
